Screen size: about 330,000 compounds; about 1,500 (0.45%) were called active. Inconclusive results (about 6%) are left out. The sample holds actives, similar compounds and a random draw of the others, so the mix is not that of the screen. Calls follow the shape of the full dose curve; tested in A549 cells.
Assay: qHTS for Stage-Specific Inhibitors of Vaccinia Orthopoxvirus: Venus Reporter Primary qHTS; also: nearly all actives have a fitted effect of over 30% in size
Conditions: Vaccinia virus Venus reporter expression, fluorescence; series mostly up to 36.5 µM; activity change, negative = inhibition: at the top concentration
% is scaled to controls: 0 for no effect and ±100 for the full control effect; potency is read from the fitted curve at half-maximal effect.

| Compound | activity change, negative = inhibition | Potency |
| --- | --- | --- |
| COc1c(Cl)cc(Cl)cc1C(=O)Nc1cccc2cccnc12 | 0.266% (inactive) |  |
| CCCCNC(=O)C[C@@H]1C[C@@]2(C(=O)OC)CC(C)(C)CC=C2N(Cc2ccco2)C1=O | -17.4% (inactive) |  |
| O=C(Nc1ccccc1Cl)O/N=C(/c1ccccc1)c1ccccn1 | -8.43% (inactive) |  |
| COc1cc(OC)c(/C=C/c2ccnc3ccccc23)c(OC)c1 | -21.1% (inactive) |  |
| CC(=O)NCCNC(=O)c1cc(-c2cccc3ccccc23)nc2ccccc12 | -3.45% (inactive) |  |
| CCOC(=O)[C@]12CCCC=C1N(Cc1ccc3c(c1)OCO3)C(=O)[C@H](CC(=O)N1CCN(C(=O)c3ccco3)CC1)C2 | -3.23% (inactive) |  |
| CCc1nc2c(OCc3ccc(F)c(F)c3)cccn2c1N(C)C(=O)c1ccco1 | 3.62% (inactive) |  |
| COc1ccc(-c2nc3ccc(Br)cn3c2Cc2ccc(C)cc2)cc1OC | -0.743% (inactive) |  |
| CCOC(=O)N(C)c1c(CC)nc2c(OCc3ccccc3C(=O)OC)cccn12 | -5.36% (inactive) |  |
| Cc1ccc(S(=O)(=O)N2[C@@H](Cc3ccccc3)CO[C@H]2CC(=O)OCc2ccccc2)cc1 | -15.6% (inactive) |  |
| COc1cc(/C=C2\Oc3ccc(C#Cc4ccc(O)cc4)cc3C2=O)cc(OC)c1 |  | 8.91 µM (active) |
| Fc1ccc(N2CCN(Cc3ccc4c(c3)OCO4)CC2)cc1 | -5.26% (inactive) |  |
| CCCCC(CCCC)c1ccc(C=Nc2ccc(/C=C/c3ccnc4ccccc34)cc2)cc1 | -2.48% (inactive) |  |
| CCCC[C@@H]1CN=C(N)N1CCc1cc(C(F)(F)F)cc(C(F)(F)F)c1 |  | 10 µM (active) |
| Brc1cccc[n+]1Cc1cccc(C[n+]2ccccc2Br)c1 | -8.21% (inactive) |  |
| COC(=O)[C@]12CCCCC=C1N(Cc1ccco1)C(=O)[C@H](CC(=O)NCCCCc1ccccc1)C2 | -2.07% (inactive) |  |
| Cc1[nH]n(-c2cccc(Cl)c2)c(=O)c1-c1ccc(Cl)cc1 |  | 28.2 µM (active) |
| CCOc1cc(N2CCOCC2)c(OCC)cc1NC(=O)COc1cccc(Cl)c1 | -18.9% (inactive) |  |
| C/C(CC1CC(C)(C)OC1=O)=N/Nc1nc(-c2ccccc2)cs1 (stereo not drawn) | -10.7% (inactive) |  |
| OCC(O)C(O)C(O)C(O)C=Nc1ccc(/C=C/c2ccnc3ccccc23)cc1 (stereo not drawn) | 2.54% (inactive) |  |
| O=C(CCC(=O)N/N=C/c1ccc(Br)o1)N/N=C/c1ccc(Br)o1 | -3.51% (inactive) |  |
| COc1c(O)ccc2c1CN1CCc3cc4c(cc3C1C2)OCO4 (stereo not drawn) |  | 11.2 µM (active) |

| Compound | activity change, negative = inhibition | Potency |
| --- | --- | --- |
| O=C(Nc1ccccc1)c1ccccc1OCc1ccccc1 | -6.03% (inactive) |  |
| CC(C)(C)NCC(O)COc1cccc2[nH]c(=O)[nH]c12 (stereo not drawn) |  | inactive |
| O=C(Nc1ccc(Cl)c(C(F)(F)F)c1)C1Cc2c(-c3ccccc3Oc3ccccc3)ccnc2O1 (stereo not drawn) | -1.56% (inactive) |  |
| CO[C@H]1O[C@@H]2O[C@@]3(C)CC[C@@H]4[C@@H](C)CC[C@@H]([C@H]1C)[C@@]24OO3 | -8.19% (inactive) |  |
| CCOc1ccc(S(=O)(=O)Nc2ccc(OC)nc2)cc1 | -12.8% (inactive) |  |
| CCCCCNC(=O)Cc1ccc(OC)cc1 | -18.1% (inactive) |  |
| C[C@]12CC[C@H](O)C[C@H]1CC[C@@H]1C2CC[C@]2(C)[C@@H](C3=CC(=O)OC3)[C@@H](O)C[C@]12O (stereo partly drawn) |  | 3.16 µM (active) |
| Cc1ccc(C)c(S(=O)(=O)N2CCN(c3ncnc4sccc34)CC2)c1 |  | 2.51 µM (active) |
| COc1ccc(C(C)(O)c2nc(-c3ccc(C)c(C)c3)cs2)cc1 (stereo not drawn) | -24.7% (inactive) |  |
| COc1ccc(C(C)C)cc1-c1ccc2nncn2c1 | -10.8% (inactive) |  |
| O=S(=O)(Nc1n[nH]c(C(F)(F)F)n1)c1ccccc1 | -0.63% (inactive) |  |
| CN1CCc2cc3c(cc2[C@H]1[C@@H]1OC(=O)c2c1ccc1c2OCO1)OCO3 | -15.2% (inactive) |  |
| COc1cc(OC)c2c(-c3cccc(-c4cccc(N)c4)c3)cc(=O)oc2c1 |  | 12.6 µM (active) |
| S=C(NCc1cccnc1)Nc1ccc(Cl)cc1Cl | -2.92% (inactive) |  |
| CC1(C)OC(=O)C2=C(C[C@@H](C3CCCCC3)O[C@@H]2c2ccc(Cl)cc2)O1 | -0.804% (inactive) |  |
| COc1ccccc1Cc1c(-c2ccc(Cl)cc2)nc2ccc(Cl)cn12 | -18.1% (inactive) |  |
| C=CC[C@@H](CC(=O)N[C@H](CO)Cc1ccccc1)C(=O)N[C@H](C)COC(=O)[C@@H](CC=C)Cc1ccc(F)cc1 | -16.5% (inactive) |  |
| CN(Cc1cn(Cc2ccc(C(F)(F)F)cc2)nn1)C1CN(Cc2cn(Cc3ccc(C(F)(F)F)cc3)nn2)S(=O)(=O)C1 (stereo not drawn) | -28% (inactive) |  |
| OC(CBr)C[n+]1cccc2cc(Br)ccc21 (stereo not drawn) | -19.5% (inactive) |  |
| CC1=C(C(=O)Nc2ccccc2)SCCO1 | -8.62% (inactive) |  |
| CSc1ncc(Sc2ccccc2)c(C(=O)O)n1 | 2.49% (inactive) |  |
